PABP FP inh: blocks human PABP binding to poly(A) RNA | inhibition, % at 35 µM | P11940 | 1% of 290,000 active | fluorescence polarization;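 also: calls also rest on retests at 20 µM and on dose response follow-up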
Target sequence (P11940 whole entry, looked up): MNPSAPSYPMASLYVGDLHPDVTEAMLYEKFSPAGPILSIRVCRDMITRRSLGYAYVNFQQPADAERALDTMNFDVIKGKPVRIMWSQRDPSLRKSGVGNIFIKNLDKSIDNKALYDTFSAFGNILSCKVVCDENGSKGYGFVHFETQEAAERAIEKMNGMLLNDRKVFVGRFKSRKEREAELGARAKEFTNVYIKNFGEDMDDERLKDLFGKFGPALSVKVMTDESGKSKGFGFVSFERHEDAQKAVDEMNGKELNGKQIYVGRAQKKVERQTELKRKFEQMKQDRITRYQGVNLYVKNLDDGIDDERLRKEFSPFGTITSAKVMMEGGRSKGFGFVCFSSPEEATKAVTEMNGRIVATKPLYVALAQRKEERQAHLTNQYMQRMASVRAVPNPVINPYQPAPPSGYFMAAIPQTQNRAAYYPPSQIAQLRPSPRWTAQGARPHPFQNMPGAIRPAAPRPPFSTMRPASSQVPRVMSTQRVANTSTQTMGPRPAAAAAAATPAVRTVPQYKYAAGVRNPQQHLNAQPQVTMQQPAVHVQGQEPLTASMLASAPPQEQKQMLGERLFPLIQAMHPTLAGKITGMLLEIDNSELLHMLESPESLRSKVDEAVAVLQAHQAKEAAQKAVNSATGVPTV
PfM18AAP inh: PfM18AAP enzyme inhibition; recombinant PfM18AAP, H-Glu-NHMec fluorogenic cleavage; inhibition, % at 7.35 µM; 1.2% of 290,000 active; AID 1822;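 active = inhibition above the campaign mean inhibition over all tested compounds plus 3 SD, cut at about 28% in these data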
MLLE-PAM2 inh: blocks PAM2 peptide binding to the PABP1 MLLE domain; P11940; GST-MLLE / FITC-PAM2 fluorescence polarization; inhibition, % at 20 µM; 0.36% of 360,000 active; in the data active = inhibition above about 35%, passing the limit was not always enough
PERK inhibitor: blocks human PERK kinase. 0.17% of 220,000 active. Q9NZJ5. AID 1416. inhibition, % at 5.6 µM. CHO PERK-DD fusion, SEAP luminescence translation reporter;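 active = inhibition above the mean inhibition of all tested compounds plus 3 SD, set separately per screening campaign, cut at about 2.9% in these data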;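 also: PERK kinase domain activated by AP20187 dimerizer at 100 nM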
eIF4H FP inh: inhibitors of RNA binding by human eIF4H. AID 2012. inhibition, % at 35 µM. Q15056. eIF4H fluorescence polarization binding assay. 0.94% of 290,000 active;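 also: calls also rest on retests at 20 µM and on dose response follow-up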
eIF4E-4G inh: eIF4E/eIF4G interaction inhibition in translation initiation; P63073+Q04637; TR-FRET eIF4E-eIF4GI(517-606) binding, 2 h; inhibition, % at 21.7 µM; 0.37% of 220,000 active; AID 782;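 active = inhibition above about 30%, limit read from the data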
Of the large screens only hits and unclear results are named; the others gave an inactive call. An excerpt weighted towards active compounds, which were near 2.4% of everything screened. Unless noted, no rule for the calls is given here.

Cc1ccc2nc(NNC(=O)c3ccc(S(=O)(=O)N4CCc5ccccc5C4)cc3)sc2c1	none
CC(=O)C1=C(C)NC(SCC(=O)c2ccc(Cl)c(Cl)c2)=C(C#N)C1c1ccco1 (centres undefined)	PABP FP inh 60, eIF4H FP inh 71 (no result: eIF4E-4G inh)
O=C1NC(=Nc2ccc3ccccc3c2)S/C1=C/c1ccco1	eIF4H FP inh 79.8
CC(COc1ccccc1)N(CCCl)Cc1ccccc1 (centres undefined)	PABP FP inh 50, eIF4H FP inh active
CCNc1ccc(C(=O)OCC(=O)NC(C)c2ccccc2)cc1[N+](=O)[O-] (centres undefined)	eIF4E-4G inh 46
CC(=O)Nc1ccc(C(=O)Nc2cccc(-c3cnc4ccccc4n3)c2)cc1	PABP FP inh inconclusive, eIF4E-4G inh 35.7
CC1=C(C(=O)Nc2cc(-c3cccc(F)c3)[nH]n2)C2(CCCCC2)OC1=O	PABP FP inh active, eIF4H FP inh 55
CS(=O)(=O)Nc1ccc(C(=O)NCCSCc2ccco2)cc1	none
Cc1sc2nc(CN3CCN(c4ccc(O)cc4)CC3)[nH]c(=O)c2c1C	PfM18AAP inh 32
O=C(CSc1nnc(CNC(=O)c2ccccc2)o1)Nc1nccs1	none (no result: PERK inhibitor, eIF4E-4G inh)
O=[N+]([O-])c1ccc(NC2CCN(Cc3ccccc3)CC2)c([N+](=O)[O-])c1	none
Cc1ccc(Sc2ncccc2NC(=O)c2ccccc2Cl)cc1	none
Cc1noc(C)c1NC(=O)N(C)C[C@H]1Oc2ccc(NC(=O)C3CC3)cc2C(=O)N([C@H](C)CO)C[C@@H]1C	none (no result: PABP FP inh, PfM18AAP inh, PERK inhibitor, eIF4H FP inh, eIF4E-4G inh)
COc1ccccc1C1CC(c2ccccc2)=NN1C(=S)Nc1ccccc1 (centres undefined)	none
CNC(=O)/C(C#N)=C/c1c(N2CCN(c3ccc(OC)cc3)CC2)nc2c(C)cccn2c1=O	none (no result: PERK inhibitor, eIF4E-4G inh)
COc1cc(/C=C(\C#N)C(=O)Nc2ccc3c(c2)OCCO3)ccc1O	none
COC(=O)c1oc2c(c1C)C(=O)CC(C)(C)C2	none
Cc1cc(-c2csc(N)n2)c(C)n1C	PABP FP inh 106.9, eIF4H FP inh 118.0
CSc1c(C#N)c(N)nc2sc(C(=O)c3ccccc3)c(N)c12	PABP FP inh 60, eIF4H FP inh 85
O=C(CCc1ccc(S(=O)(=O)N2CCOCC2)cc1)N/N=C/c1ccc(O)c(O)c1O	PABP FP inh active, eIF4H FP inh 96
COc1cc(O)c(C(C)=O)c(CC(=O)O)c1	PABP FP inh 58.3, eIF4H FP inh 96.2 (no result: PfM18AAP inh, PERK inhibitor)
COC(=O)c1ccccc1-c1cn(C)c2ccccc2c1=O	none (no result: PERK inhibitor, eIF4E-4G inh)
N#CC1=C(N)N(c2ccccc2)C(=O)C1	PABP FP inh 54
CC(=O)Nc1cc(-c2ccccc2N(C)C)cn2c(-c3ccc(S(C)(=O)=O)cc3)cnc12	none (no result: PABP FP inh, PfM18AAP inh, PERK inhibitor, eIF4H FP inh, eIF4E-4G inh)
COc1ccc(OC)c(NC(=O)C(C#N)=Cc2ccco2)c1	none (no result: PABP FP inh, PfM18AAP inh, PERK inhibitor, eIF4H FP inh, eIF4E-4G inh)
CC(=O)c1sc(Nc2nc(C)cc(C)n2)nc1C	none
COc1ccc(C2CC(=O)c3c(O)cc(O)cc3O2)cc1O (centres undefined)	none (no result: PABP FP inh, PfM18AAP inh, PERK inhibitor, eIF4H FP inh, eIF4E-4G inh)
CCOc1ccccc1NC(=S)N1CCN(c2ccc(O)cc2)CC1	PfM18AAP inh 30 (no result: PERK inhibitor, eIF4E-4G inh)
CC(C)(C(=O)N1CCC1(C)C(=O)Nc1ccccc1Br)c1ccccc1 (centres undefined)	none (no result: PABP FP inh, PfM18AAP inh, PERK inhibitor, eIF4H FP inh, eIF4E-4G inh)
Cc1ccc(NC(=O)CN2C(=O)N/C(=C/c3cc(C)n(-c4ccc(C(=O)O)cc4)c3C)C2=O)cc1	none
S=c1[nH]ncn1/N=C/c1ccccc1	none
Cc1cccc(N2CCN(Cc3cc(=O)n4ccsc4n3)CC2)c1C	none
O=[N+]([O-])c1cc(Br)cc(C=Nc2ccc3c(c2)OCO3)c1O	PABP FP inh 56, eIF4H FP inh 69
CCCCN1/C(=C/c2cccc[n+]2C)Sc2cc(NC(C)=O)ccc21	PABP FP inh 60.9 (no result: PERK inhibitor, eIF4E-4G inh)
CCOC(=O)CSC1=C(C#N)C(c2ccccc2F)C(C(C)=O)=C(C)N1 (centres undefined)	PABP FP inh inconclusive, eIF4H FP inh 50
Cc1cc(C(F)(F)F)cc(NNC(=O)NC(=O)c2ccc(Cl)cc2)n1	none
COc1cccc(N2C(=O)Nc3ccc(Br)cc3C2(O)C(=O)NCCCOC(C)C)c1 (centres undefined)	none (no result: PERK inhibitor, eIF4E-4G inh)
O=C1/C(=C/c2ccccn2)SC(=S)N1Nc1ncc(C(F)(F)F)cc1Cl	none (no result: PABP FP inh, PfM18AAP inh, PERK inhibitor, eIF4H FP inh, eIF4E-4G inh)
COc1ccc(-n2sc3ccc(F)cc3c2=O)cc1	MLLE-PAM2 inh 40.7 (no result: PABP FP inh, PfM18AAP inh, PERK inhibitor, eIF4H FP inh, eIF4E-4G inh)
Cc1cc2c(=O)[nH]cnc2s1	none
O=[N+]([O-])c1cccc(/C=N\N=C2c3ccccc3-c3ccccc32)c1O	none
CCc1ccc(N=C2NC(=O)/C(=C/c3cc(Br)c(OCC(=O)O)c(OC)c3)S2)cc1	eIF4H FP inh 81 (no result: PERK inhibitor, eIF4E-4G inh)
COc1cc(CNc2ccc3[nH]c(=O)[nH]c3c2)ccc1OCc1ccccc1	none (no result: PERK inhibitor, eIF4E-4G inh)
NC(=O)SCC(=O)Nc1ccc(Cl)c(Cl)c1	MLLE-PAM2 inh 41.1 (no result: eIF4E-4G inh)
CC(=O)Nc1ccc(NC(=O)C/C(C)=N/NC(=O)c2cccc3ccccc23)cc1	none (no result: PERK inhibitor, eIF4E-4G inh)
CCOc1ccc(N2CC(C(=O)Nc3ccc(OC)c(S(=O)(=O)N4CCCCC4)c3)CC2=O)cc1 (centres undefined)	PABP FP inh 64
Cn1cc(NC(=O)Nc2ccc(C(F)(F)F)cc2)c(C(F)(F)F)n1	PERK inhibitor 3.9
COc1ccc(-c2cc(C(=O)N3CCN(c4ccccc4O)CC3)c3ccccc3n2)cc1OC	PfM18AAP inh 31.1 (no result: PERK inhibitor, eIF4E-4G inh)
O=c1cccccc1NN=C1CCCCCC1	PABP FP inh 28, eIF4H FP inh 59
CCc1ccc(NSc2ccccc2[N+](=O)[O-])cc1	PERK inhibitor 3.2
O=c1[nH]c(-c2ccccc2)nc(-c2ccccc2)c1Cl	none (no result: PABP FP inh, PfM18AAP inh, PERK inhibitor, eIF4H FP inh, eIF4E-4G inh)
O=C(C[n+]1ccccc1)c1ccc(NC(=O)c2ccccc2)cc1	PABP FP inh 71.8
O=C(CSc1ccc(-c2ccco2)nn1)NCc1ccc(F)cc1	none
Cc1ccc(NC(=O)CCN2CC(C)OC(C)C2)cc1 (centres undefined)	none (no result: PERK inhibitor, eIF4E-4G inh)
O=C1NCC(COc2cccc3ccccc23)O1 (centres undefined)	PERK inhibitor 3.1
CCN(CC(=O)NCCCn1ccnc1)S(=O)(=O)c1ccc(C)cc1	none (no result: PERK inhibitor, eIF4E-4G inh)
CCS(=O)(=O)C(C)(CCl)C(=O)Nc1ccc(C(=O)OC)cc1 (centres undefined)	none
Cc1cc(C)nc(NS(=O)(=O)c2ccc(NC(=O)CSc3ncn[nH]3)cc2)n1	none
CCC(CC)NC(=O)Cc1ccccc1OC	none
O=c1cccccc1NN=C1CCCCC1	PABP FP inh 62, eIF4H FP inh 82
Nc1cc(-c2cccc(Br)c2)nn1Cc1ccccc1	eIF4H FP inh active
CCOC(=O)c1c(NC(=O)CSc2ncn[nH]2)sc(C(=O)NC)c1C	none (no result: PERK inhibitor, eIF4E-4G inh)
NC(=S)N/N=C/c1ccc(/C=N/NC(N)=S)cc1	PERK inhibitor 3.5
COc1cccc(C(C[N+](=O)[O-])c2c(C)[nH]n(-c3ccccc3)c2=O)c1 (centres undefined)	PfM18AAP inh 39 (no result: PERK inhibitor, eIF4E-4G inh)
COc1ccc(OC)c(C2CC(=O)N3CN(c4ccc(C)c(Cl)c4)CSC3=C2C#N)c1 (centres undefined)	none
Cc1c(Br)c(C(N)=O)nn1C	none

Screens from PubChem.
